# Measured values as given in PubChem BioAssay (Tox21).
# Inconclusive results are not listed. Values without a mark were called inactive. Active and inactive are the calls of the source. The call rests on the fitted dose curve; in most records, active means well fitted activation curve with a large enough effect in the repeat runs; inconclusive means weak or mixed curves; inactive means no such curve, though single readings can be large or run the other way.
# Biological target: Aryl hydrocarbon receptor (Homo sapiens) (UniProt P35869)
# Assay: qHTS assay to identify small molecule that activate the aryl hydrocarbon receptor (AhR) signaling pathway (AID 743085); further: nearly all actives have a fitted effect of over 15% in size;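 on activation: HG2L7.5c1 human HepG2 liver cells with stably integrated DRE-driven firefly reporter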
# Details: HepG2 AhR-luc (HG2L7.5c1), luciferase, 24 h; series mostly up to 70.3 µM; activation: at the top concentration
# From the text: U.S. Tox21 Program National Center for Advancing Translational Sciences [NCATS] NIH Chemical Genomics Center [NCGC] U.S. Environmental Protection Agency [EPA] National Institutes of Environmental Health Sciences [NIEHS] National Toxicology Program [NTP] U.S. Food and Drug Administration [FDA] Tox21 Assay overview: The Aryl hydrocarbon Receptor (AhR), a member of the family of basic helix-loop-helix transcription factors, is crucial to adaptive responses to environmental changes. AhR mediates cellular responses to environmental pollutants such as aromatic hydrocarbons through induction of phase I and II enzymes but also interacts with other nuclear receptor signaling pathways. A cell based HepG2-AhR-luc assay (HG2L7.5c1 cell line, developed by Dr. Michael S. Denison, University of California at Davis, was used to assess the activation of AhR. HepG2 (human hepatocellular carcinoma) cells were stably transfected with an Ah receptor-responsive firefly luciferase reporter gene plasmid containing 20 dioxin responsive elements and luciferase reporter gene. Increased luciferase activity can be used to identify the compounds that induce AhR activation.
# Tox21 Assay Protocol Summary: 4000 cells in 5 uL/well were dispensed into white wall/solid bottom 1536-well plates using a Multidrop Combi (Thermo Fisher Scientific Inc., Waltham, MA) dispenser. After the assay plates were incubated at 37C for 5 h, 23 nL of compound or DMSO vehicle was transferred to the assay plates by a pintool station (Kalypsys, San Diego, CA). The plates were incubated at 37C for 24 hr. After 1 ul/well of CellTiter-Fluor reagent (Promega, Madison, WI) was added into the assay plates using a Flying Reagent Dispenser (FRD) (Aurora Discovery, CA), the assay plates were incubated at 37C for 30 min. The fluorescence intensity in the plates was measured using a ViewLux plate reader (PerkinElmer, Shelton, CT), followed by the addition of 4 uL of ONE-Glo Luciferase Assay reagent (Promega) using an FRD (Aurora Discovery). After the assay plates were incubated at room temperature for 30 min, luminescence intensity was measured using a ViewLux plate reader (Perkin Elmer).
# On the % scale 0 is the no-effect control and ±100 the full control effect; potency means the concentration at half of the fitted maximal effect.
# Aryl hydrocarbon receptor (Homo sapiens), sequence (P35869 whole entry, looked up): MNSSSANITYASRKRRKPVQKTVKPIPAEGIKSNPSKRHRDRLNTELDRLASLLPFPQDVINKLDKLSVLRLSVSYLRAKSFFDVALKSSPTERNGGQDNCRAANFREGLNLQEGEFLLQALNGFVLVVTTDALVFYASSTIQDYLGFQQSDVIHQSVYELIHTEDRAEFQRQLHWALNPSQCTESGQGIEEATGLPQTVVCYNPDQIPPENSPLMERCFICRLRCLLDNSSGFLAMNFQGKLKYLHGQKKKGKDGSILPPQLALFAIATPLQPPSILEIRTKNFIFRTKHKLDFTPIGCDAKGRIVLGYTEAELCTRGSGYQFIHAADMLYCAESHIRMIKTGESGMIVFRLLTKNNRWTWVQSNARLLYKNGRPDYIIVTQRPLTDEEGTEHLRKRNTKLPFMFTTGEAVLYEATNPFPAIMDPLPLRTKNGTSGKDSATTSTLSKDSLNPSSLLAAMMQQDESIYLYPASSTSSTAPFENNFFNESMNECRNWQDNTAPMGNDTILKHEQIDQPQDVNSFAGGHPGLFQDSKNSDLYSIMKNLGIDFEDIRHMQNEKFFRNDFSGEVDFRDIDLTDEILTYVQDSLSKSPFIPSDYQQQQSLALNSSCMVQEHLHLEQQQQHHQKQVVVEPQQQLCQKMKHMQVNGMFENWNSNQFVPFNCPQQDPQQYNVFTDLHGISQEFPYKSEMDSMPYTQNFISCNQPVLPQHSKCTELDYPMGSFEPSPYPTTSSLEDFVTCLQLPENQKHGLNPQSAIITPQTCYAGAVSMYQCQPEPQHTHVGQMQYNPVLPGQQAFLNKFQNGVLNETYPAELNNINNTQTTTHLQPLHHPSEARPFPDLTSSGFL
SMILES,activation,Potency
N#C[C@@H]1C[C@@H]2C[C@@H]2N1C(=O)[C@@H](N)C12CC3CC(CC(O)(C3)C1)C2,-2.83%,
NCC1CCCC(CN)C1 (stereo not given),-0.477%,
CCc1cccc(N(C)C(N)=Nc2cccc3ccccc23)c1,7.75%,
CCn1cc(C(=O)O)c(=O)c2cc(F)c(N3CCNCC3)nc21,0.143% [at 32.5 µM],
CCOC(=O)CC(=O)C(=O)OCC,-1.95%,
CCCOC(=O)c1ccc(C(=O)OCCC)nc1,4.07%,
C[Si]1(C)O[Si](C)(C)O[Si](C)(C)O1,-0.43%,
CC1(C)C2=CCCC(C)(C)[C@]23CC[C@H]1C3,-0.706%,
O=[N+]([O-])c1cccc(S(=O)(=O)NCCNS(=O)(=O)c2cccc([N+](=O)[O-])c2)c1,2.02%,
Oc1ccc(Nc2ccccc2)cc1,2.72%,
CCCCC1C(=O)N(c2ccccc2)N(c2ccc(O)cc2)C1=O (stereo not given),0.0684% [at 32.5 µM],
CCC(C)(O)CCC=C(C)C (stereo not given),0.948%,
CCCCCCCCCCCCCCCCBr,-0.435% [at 32.5 µM],
Cc1ccc(/C=N/n2c(-c3ccccc3)csc2=S)cc1,,10.6 µM (active)
Cc1cc(OI)c(C(C)C)cc1-c1cc(C(C)C)c(OI)cc1C,2.99%,
CC(C)C(OC(=O)c1ccccc1)C(C)(C)COC(=O)c1ccccc1 (stereo not given),0.946%,
O=C(CCCN1CCN(c2ccc(F)cc2)CC1)NC1c2ccccc2CSc2ccccc21 (stereo not given),7.44%,
CN1C(=O)CC(C)(c2ccccc2)C1=O (stereo not given),5.13%,
CCOC(=O)[C@@H](C)Oc1ccc(Oc2nc3ccc(Cl)cc3o2)cc1,3.8%,
Nc1ccc(S(=O)(=O)O)c(N)c1,-1.2%,

SMILES,activation,Potency
CCCCCCCCCOC(C)=O,-1.24%,
CC(C)CCCCCCOC(=O)CCCCC(=O)OCCCCCCC(C)C,-0.444%,
CCOC(=O)c1ccccc1OC,-0.992%,
COC(OC)(C(=O)c1ccccc1)c1ccccc1,-1.19%,
Cc1cc(O)c(C(C)C)cc1Cl,,inactive
Cc1nc2ccccn2c(=O)c1CCN1CCC(C(=O)c2ccc(F)cc2)CC1,-0.385%,
C=CC(=O)NCOCC(C)C,-1.28%,
CC(=O)Nc1ccc(N)cc1,-1.11% [at 95 µM],
CCN(CC)CCNC(=O)c1ccc(NC(C)=O)cc1,5.25%,
CC1C2CC(CC2C2CCCC(O)C2)C1(C)C (stereo not given),-0.644%,
CCC(=O)Oc1ccc(/C(CC)=C(\CC)c2ccc(OC(=O)CC)cc2)cc1,-0.553%,
OCCSc1ccccc1,2.79%,
O=C1NCCN1,-0.279%,
CC(C)(C)CC(C)(C)c1ccc(OCCO)cc1,,inactive
COC(=O)Nc1nc2ccc(C(=O)c3cccs3)cc2[nH]1,,3.76 µM (active)
O=C(CS)OCCOC(=O)CS,-0.831%,
CCC(C(=O)OCCOCCN(CC)CC)c1ccccc1 (stereo not given),1.92%,
CC(C)OCC1CO1 (stereo not given),-0.0268%,
CC(=O)CC(c1ccc([N+](=O)[O-])cc1)c1c(O)c2ccccc2oc1=O (stereo not given),-0.145% [at 32.5 µM],
COc1cc2ncnc(Nc3ccc(F)c(Cl)c3)c2cc1OCCCN1CCOCC1,,15 µM (active)
